In the assay the test system is Aedes aegypti larvae. Nature of the assay: larval motility relative to same well at 0 h (fraction); higher = more motile (less active compound), active = 0.4 or less. The settings on record: 10 µM. The method in brief: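 Larvae (Aedes aegypti, hatched in pond salt solution with yeast at 25 °C and taken 18–24 h later) were plated at about 10 per 100 µL well. Compounds at 10 µM in 1% v/v DMSO were imaged with INVAPP at 0, 2 and 24 h, alongside solvent and larvicide controls on each plate. Reported relative motility is each well's score over its own starting score, as a median of three independent larval batches.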

Each structure is given as a SMILES string. Unmarked numbers belong to inactive results.

`O=C(Cn1cnc2ccccc2c1=O)Nc1ccccc1`: the larval motility was 0.554 (2 h) and 0.782 (24 h).
`CC(C)(C)c1cc(CCC(=O)N2CCC2)cc(C(C)(C)C)c1O`: the larval motility is 0.769 (2 h) and 0.774 (24 h).
For `O=[N+]([O-])c1cn(Cc2nc(O)nc(O)c2Br)cn1` the same measures were 0.834 and 0.417.
For `CCc1cc(Nc2cc(=O)n(CCN3CCN(C(=O)c4ccccc4)CC3)c(=O)[nH]2)ccc1C` the same measures were 1.11 and 1.07.
The matching figures for `O=C(NC1CCCc2c1[nH]c1ccc(Cl)cc21)c1ccccn1` (configuration not stated): 1.38 and 1.01.
Consider `CCC(C)(C)c1ccc(CC(C)CN2C[C@@H](C)O[C@@H](C)C2)cc1` (some centres not stated), for which the larval motility (2 h) was 0.895 and the larval motility (24 h) was 0.765.
The matching figures for `C[C@@H](NC(=O)c1ccccc1-c1ccccc1)B(O)O`: 0.616 and 0.615.
For `Cc1cc(C2CCCCC2)n(O)c(=O)c1` the same measures were 0.66 and 1.09.
For `O=C1NC(=S)N/C1=C\c1cc(Br)cc(Br)c1O` the same measures were 0.761 and 0.843.
For `Cc1cc(C)n2nc(C(=O)NS(=O)(=O)c3c(C)cccc3OC(F)(F)F)nc2n1`, the larval motility by setting is: (2 h) 1.04; (24 h) 1.13.
For `C[C@@H](NC(=O)c1cccc(-c2c[nH]c(-c3cc4ccccc4cn3)n2)c1)c1ccc(F)cc1` the same measures were 0.628 and 0.997.
For `CN(C)CCCNC(=O)c1ccc(-c2cc(O)c3ncccc3c2)cc1` the same measures were 0.79 and 0.683.
The matching figures for `CCc1cc(Cc2cnc(N)nc2N)cc2c1N(C)CCC2C` (configuration not stated): 0.948 and 0.898.
On to `O=C(NC(=O)N1CCCc2ccccc21)c1ccc(Cl)cc1Cl`, for which the larval motility is, setting by setting: (2 h) 0.529; (24 h) 0.89.
For `COc1ccc2cc3[n+](cc2c1OCCN(CCn1cncn1)Cc1ccc(F)cc1F)CCc1cc2c(cc1-3)OCO2`, the larval motility reads like this: (2 h) 0.821; (24 h) 0.778.
In the case of `CC[C@@H]1C(=O)OC[C@@H]1Cc1cncn1C`, the larval motility is 1.22 (2 h) and 0.972 (24 h).
With `O=C(O)c1ccccc1Sc1ncnc2sc3c(c12)CCC3`, the larval motility runs as follows: (2 h) 0.968; (24 h) 0.722.
For `O=C(NCc1ncc(C(F)(F)F)cc1Cl)c1c(Cl)cccc1Cl` the same measures were 1.3 and 1.42.
For `N=C(N)c1ccc(COc2ccc(Cl)cc2)cc1` the same measures were 1.16 and 0.589.
The matching figures for `COc1ccc(NC(=O)c2cc3ccccn3n2)cc1`: 0.48 and 0.782.
As to `CCCCOC(=O)Nc1cc2nc(C3CCCCC3)[nH]c2cc1N(CC)CC`, the larval motility is 0.544 (2 h) and 0.594 (24 h).
For `COc1nc2ccc(Br)cc2cc1[C@@H](c1ccccc1)[C@@](O)(CCN(C)C)c1cccc2ccccc12` the same measures were 0.838 and 0.679.
For `CCCCc1ccc(-c2nc(C)c(C(=O)OC)s2)cc1` the same measures were 1.33 and 0.97.
As for `CC(=O)NC[C@H]1CN(c2ccc(N3CCSCC3)c(F)c2)C(=O)O1`, the larval motility was 0.531 (2 h) and 1.07 (24 h).
In the case of `CCCCN1C[C@H](O)[C@@H](O)[C@H](O)[C@H]1CO`, the larval motility runs as follows: (2 h) 0.87; (24 h) 0.809.
The matching figures for `Fc1ccc(-c2nc(-c3c[nH]c4ccc(Br)cc34)[nH]c2-c2ccc(F)cc2)cc1`: 0.737 and 0.9.
For the compound `O=C(c1ccc(F)cc1)N1CCN2C(=O)c3ccccc3C12c1ccccc1` (configuration not stated), the larval motility is, setting by setting: (2 h) 1.12; (24 h) 0.984.
The matching figures for `CC[C@H]1OC(=O)[C@H](C)[C@@H](O[C@H]2C[C@@](C)(OC)[C@@H](O)[C@H](C)O2)[C@H](C)[C@@H](O[C@@H]2O[C@H](C)C[C@H](N(C)C)[C@H]2O)[C@](C)(O)C[C@@H](C)C(=O)[C@H](C)[C@@H](O)[C@]1(C)O`: 1.03 and 0.824.
For the compound `O=C(NCc1ccc(F)cc1)c1c(O)c2ncccc2[nH]c1=O`, the larval motility (2 h) is 0.718 and the larval motility (24 h) was 0.908.
The matching figures for `Cc1cc(-c2ccccc2)c(C(=O)C(=O)Nc2ccc(N3CCN(c4ncc(F)cn4)CC3)cc2)n1C`: 0.636 and 0.529.
For `CC(C)(C)NC(=O)[C@@H]1C[C@@H]2CCCC[C@@H]2CN1C[C@@H](O)[C@H](Cc1ccccc1)NC(=O)[C@H](CC(N)=O)NC(=O)c1ccc2ccccc2n1` the same measures were 1.43 and 1.49.

Values taken from the supplement of paper PMC8540655.
